Assay results as given in the supplement of paper PMC6805474.

Key:
[1] = test system: Schistosoma mansoni schistosomula (NMRI); assay: phenotypic severity score (0-4); higher = more antischistosomal effect, active = 2 or more; details: 10 µM
[2] = test system: Schistosoma mansoni schistosomula (Liberian); assay: drug effect (1 - score/DMSO control score) (fraction); higher = more antischistosomal effect, active = 0.5 or more; extreme values may be limits of the assay; details: 10 µM
Summary of the method: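 Schistosomula of the Liberian strain of Schistosoma mansoni were mechanically transformed from cercariae, pre-incubated for at least 12 h, and placed at 50 per well in flat-bottom 96-well plates with Medium 199 containing 5% FCS. Compounds were tested in duplicate at 10 µM at 37 °C and 5% CO2, alongside wells holding 0.1% DMSO. Parasites were scored visually at 10× after 24, 48 and 72 h on a quarter-point scale running from 3 (normal) to 0 (dead). Drug effect came from the mean test-well score relative to the mean DMSO-well score, with negative values set to zero and plates accepted only when the DMSO wells averaged at least 2.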

[3] = test system: Schistosoma mansoni schistosomula (LE); assay: XTT viability relative to DMSO control; higher = more viable (less active); details: 72 h; 10 µM
Procedure: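 XTT/PMS was then added for a further 24 h (72 h total) and A450 was read. % viability = (sample - heat-killed control)/(DMSO control - heat-killed control) x 100, from duplicate wells in two independent experiments.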
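Throughout, for phenotypic severity score (0-4): visual microscopic scoring of shape, motility and density changes versus 0.5% DMSO solvent controls, one point per descriptor, degeneracy or death scored 4, mean of duplicate wells.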

| Compound | phenotypic severity score ([1]; 24 h) | phenotypic severity score ([1]; 48 h) | phenotypic severity score ([1]; 72 h) | drug effect ([2]; 24 h) | drug effect ([2]; 48 h) | drug effect ([2]; 72 h) | XTT viability [3] |
| --- | --- | --- | --- | --- | --- | --- | --- |
| COc1ccc(-c2cncc3ccc(C(=O)NCCCn4ccnc4)nc23)cc1 | 1 (inactive) | 0 (inactive) | 0 (inactive) | < 0 (inactive) | 0.027 (inactive) | 0.0303 (inactive) |  |
| CCC(=O)Nc1ccccc1C(=O)Nc1ccccn1 | 1 (inactive) | 0 (inactive) | 0 (inactive) | 0.136 (inactive) | 0.3 (inactive) | 0.236 (inactive) |  |
| FC(F)(F)c1ccc(N(c2cccnc2)C2CCN(c3ccc(C(F)(F)F)cn3)CC2)cc1 | 0 (inactive) | 0 (inactive) | 1 (inactive) | 0.2 (inactive) | 0.222 (inactive) | 0.312 (inactive) |  |
| COc1ccc(CN2CCOc3ccc(C(C)(O)CN(C)C)cc3C2)cc1C (configuration not stated) | 0 (inactive) | 0 (inactive) | 1 (inactive) | 0.1 (inactive) | 0.0556 (inactive) | < 0 (inactive) |  |
| CC(C)(C)C1CCC(CC2=C(O)C(=O)c3ccccc3C2=O)CC1 (configuration not stated) | 3 (active) | 2 (active) | 2 (active) | 0.2 (inactive) | 0.189 (inactive) | 0.278 (inactive) |  |
| CC(C)(C)OC(=O)N1CCN(c2nccc(-c3ccc(-c4ccc(Cl)cc4)s3)n2)CC1 | 0 (inactive) | 0 (inactive) | 0 (inactive) | 0.182 (inactive) | 0.15 (inactive) | 0.182 (inactive) |  |
| Cc1cc(NC(=O)c2ccc(S(=O)(=O)N(Cc3ccccc3)C(C)C)cc2)no1 | 1 (inactive) | 0 (inactive) | 0 (inactive) | 0.135 (inactive) | 0.444 (inactive) | 0.25 (inactive) |  |
| CC(C)(C)c1cc(C(=O)Nc2cccnc2)cc(C(=O)Nc2cccnc2)c1 | 0 (inactive) | 0 (inactive) | 0 (inactive) | < 0 (inactive) | 0.0811 (inactive) | 0.0556 (inactive) |  |
| COc1ccc(Cn2cnc3c(-c4ccco4)nc(Cl)nc32)cc1 | 0 (inactive) | 0 (inactive) | 0 (inactive) | 0.105 (inactive) | 0.0556 (inactive) | 0.125 (inactive) |  |
| O=C(Nc1nnc(-c2ccc(Cl)cc2)o1)c1cccc(C(F)(F)F)c1 | 0 (inactive) | 4 (active) | 4 (active) | 0.0909 (inactive) | 0.25 (inactive) | 0.945 (active) |  |
| CCOC(=O)c1c(NC(=O)c2c(F)c(F)c(F)c(F)c2F)sc(C(N)=O)c1C | 4 (active) | 4 (active) | 4 (active) | 1 (active) | 1 (active) | 1 (active) |  |
| Cc1nc(-c2ccccn2)nc(NCCc2ccc(S(C)(=O)=O)cc2)c1Cl | 0 (inactive) | 4 (active) | 4 (active) | 0.135 (inactive) | 0.167 (inactive) | 0.5 (active) |  |
| CCc1nc2ccccc2n1CC(O)COc1cc(C)ccc1Cl (configuration not stated) | 0 (inactive) | 0 (inactive) | 0 (inactive) | 0.0909 (inactive) | 0.25 (inactive) | 0.236 (inactive) |  |
| COc1cc(C(F)(F)F)nc2ccc(C)c(N)c12 | 0 (inactive) | 0 (inactive) | 0 (inactive) | 0.136 (inactive) | 0.05 (inactive) | 0.0526 (inactive) |  |
| COc1ccc(C2(C(=O)Nc3ccc(Br)cc3)CCCC2)cc1 | 0 (inactive) | 0 (inactive) | 1 (inactive) | 0.25 (inactive) | 0.389 (inactive) | 0.5 (active) |  |
| Cc1nnc(NCc2cccc(Cl)c2)c2ccccc12 | 0 (inactive) | 0 (inactive) | 0 (inactive) | < 0 (inactive) | 0.25 (inactive) | 0.127 (inactive) |  |

| Compound | phenotypic severity score ([1]; 24 h) | phenotypic severity score ([1]; 48 h) | phenotypic severity score ([1]; 72 h) | drug effect ([2]; 24 h) | drug effect ([2]; 48 h) | drug effect ([2]; 72 h) | XTT viability [3] |
| --- | --- | --- | --- | --- | --- | --- | --- |
| O=C(Nc1nc(-c2ccccn2)cs1)c1cncn1-c1ccccc1 | 0 (inactive) | 0 (inactive) | 0 (inactive) | 0.0909 (inactive) | 0.15 (inactive) | 0.236 (inactive) |  |
| Nc1cccnc1Nc1ccc(Cl)cc1 | 0 (inactive) | 0 (inactive) | 0 (inactive) | 0.15 (inactive) | 0.278 (inactive) | 0.375 (inactive) |  |
| CN1CCN(c2nccc3[nH]c(-c4cccc(F)c4)cc23)CC1 | 0 (inactive) | 2 (active) | 4 (active) | 0.0909 (inactive) | 0.1 (inactive) | 0.158 (inactive) |  |
| COc1nc2ccc(Br)cc2cc1[C@@H](c1ccccc1)[C@@](O)(CCN(C)C)c1cccc2ccccc12 | 2 (active) | 4 (active) | 4 (active) | 0.318 (inactive) | 0.8 (active) | 0.945 (active) |  |
| Cc1ccc(-c2cc(C(=O)Nc3cccnc3)c3cc(Br)ccc3n2)cc1 | 2 (active) | 1 (inactive) | 0 (inactive) | 0.5 (active) | 0.667 (active) | 1 (active) |  |
| CC(C)=CCC/C(C)=C\CNCCNC1C2CC3CC(C2)CC1C3 (configuration not stated) | 4 (active) | 4 (active) | 4 (active) | 1 (active) | 1 (active) | 1 (active) |  |
| C[C@H](c1ccc2c(c1)CCCC2)N(C)c1ncc2c(N)nc(N)nc2n1 | 0 (inactive) | 0 (inactive) | 0 (inactive) | 0.2 (inactive) | 0.278 (inactive) | 0.438 (inactive) |  |
| COc1ccccc1OCCCCn1c(C2CC2)nc2ccccc21 | 0 (inactive) | 0 (inactive) | 0 (inactive) | 0.136 (inactive) | 0.2 (inactive) | 0.182 (inactive) |  |
| O=C(Nc1ccc2c(c1)B(O)OC2)c1ccccc1C(F)(F)F | 0 (inactive) | 0 (inactive) | 0 (inactive) | 0.1 (inactive) | 0.0556 (inactive) | 0.167 (inactive) |  |
| CCOc1ccc(-c2nc(CNCCc3ccc(F)cc3)cs2)cc1 | 0 (inactive) | 0 (inactive) | 0 (inactive) | 0.273 (inactive) | 0.4 (inactive) | 0.632 (active) |  |
| CS(=O)(=O)c1cccc(-c2cnc3[nH]cc(-c4ccc(CCC(=O)O)cc4)c3c2)c1 | 0 (inactive) | 0 (inactive) | 0 (inactive) | 0.227 (inactive) | 0.6 (active) | 0.455 (inactive) |  |
| O=C(NC1CC1)c1ccc(CSCc2ccccc2Cl)o1 | 1 (inactive) | 0 (inactive) | 1 (inactive) | 0.405 (inactive) | 0.444 (inactive) | 0.562 (active) | 114% |
| CCOc1ccc2cc(-c3nn(C(C)(C)C)c(N)c3C(N)=O)cnc2c1 | 0 (inactive) | 0 (inactive) | 0 (inactive) | 0.2 (inactive) | 0.243 (inactive) | 0.389 (inactive) | 75.2% |
| COc1ccc(-c2cnc3ccc(NCc4ccc(S(N)(=O)=O)cc4)nn23)cn1 | 0 (inactive) | 0 (inactive) | 0 (inactive) | 0.15 (inactive) | 0.222 (inactive) | 0.312 (inactive) | 125% |
| Nc1ncc(-c2ccc(C(F)(F)F)nc2)cc1-c1ccc(C(F)(F)F)nc1 | 0 (inactive) | 0 (inactive) | 0 (inactive) | 0.182 (inactive) | 0.15 (inactive) | 0.127 (inactive) | 79.3% |
| CC(C)(C)c1cc(C(=O)N2CCN(c3nccnc3C#N)CC2)n(Cc2ccccc2)n1 | 0 (inactive) | 0 (inactive) | 1 (inactive) | < 0 (inactive) | 0.027 (inactive) | 0.0303 (inactive) | 120% |
